# Source: the supplement of paper PMC9135407
# Several values for one entry are separate records, joined by “and”; a condition that tells them apart may be missing. Identical values can stand only once. Counter-ions that a name gives are not always drawn. Among all 5,800 compounds or so, about 620 (11%) showed activity. The sample as a whole holds a higher share of actives than the screen did. Unmarked numbers belong to inactive results.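 How the source made its calls: active = score above a cut-off or among the top three wells of a plate; in these data no inactive exceeds 0.85.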
# Tested on: primary human hepatic stellate cells (donor 1)
# Test: scaled lipid accumulation score (0 = DMSO-like, 1 = nortriptyline-like); higher = stronger HSC inactivation (lipid re-accumulation), active = hit call of the paper
# Conditions: 48 h
# [1] = library stock concentration: 10 mM
# [2] = library stock concentration: 1 mM
# [3] = library stock concentration: 80 uM
# [4] = library stock concentration: 400 uM
# [5] = library stock concentration: 2 mM
# [6] = library stock concentration: 3.33 mM
structure (smiles),measurement,setting,value
COc1ccc(CCN(C)CCCOc2ccc(S(=O)(=O)c3c(C(C)C)c4ccccc4n3C)cc2)cc1OC,scaled lipid accumulation score,[1],0.445
CC(C)CC[C@@H](O)[C@@H](C)[C@H]1CC[C@H]2[C@@H]3CC=C4C[C@@H](O)CC[C@]4(C)[C@H]3CC[C@]12C [22(R)-hydroxy Cholesterol],scaled lipid accumulation score,[2],0.045
O=C1C[C@@H]2[C@@H](/C=C/[C@@H](O)COc3cccc(C(F)(F)F)c3)[C@H](O)C[C@@H]2O1 [Fluprostenol Lactone Diol],scaled lipid accumulation score,[2],0.003
CC1=C(C(=O)Nc2cc3cn[nH]c3cc2F)C(c2ccc(C(F)(F)F)cc2)CC(=O)N1 (stereo not given),scaled lipid accumulation score,[3],0.022
same,scaled lipid accumulation score,[4],≤ 0 and ≤ -0.005
same,scaled lipid accumulation score,[5],0.014 and ≤ -0.005
same,scaled lipid accumulation score,[6],≤ 0
same,scaled lipid accumulation score,[1],≤ 0 and 0.096 and 0.308
"C/C=C1\NC(=O)[C@H]2CSSCC/C=C/[C@H](CC(=O)N[C@H](C(C)C)C(=O)N2)OC(=O)[C@H](C(C)C)NC1=O [Romidepsin (FK228, Depsipeptide)]",scaled lipid accumulation score,[6],0.521
same,scaled lipid accumulation score,[1],0.472
C=CC(=O)N1CCc2ccc(-n3c(=O)ccc4cnc5ccc(-c6cnn(C)c6)cc5c43)cc21,scaled lipid accumulation score,[1],1.19 (active)
C=CC(=O)Nc1cc(-n2c(=O)ccc3cnc4ccc(-c5ccc(NS(C)(=O)=O)cc5)cc4c32)ccc1C,scaled lipid accumulation score,[3],≤ -0.001
same,scaled lipid accumulation score,[4],≤ -0.001
same,scaled lipid accumulation score,[5],0.003
same,scaled lipid accumulation score,[1],0.06
C=CC(=O)Nc1cc(-n2c(=O)ccc3cnc4ccc(-c5cn[nH]c5)cc4c32)ccc1C,scaled lipid accumulation score,[3],≤ 0
same,scaled lipid accumulation score,[4],≤ 0
same,scaled lipid accumulation score,[5],0.082
same,scaled lipid accumulation score,[1],0.662
CCCCC(CC)CN=C(N)N=C(N)NCCCCCCNC(N)=NC(N)=NCC(CC)CCCC (stereo not given) [Alexidine hydrochloride],scaled lipid accumulation score,[1],≤ -0.027
CCCCCC1OC(O)CC1SC[C@H](NC(C)=O)C(=O)O (stereo not given in full) [4-hydroxy Nonenal Mercapturic Acid],scaled lipid accumulation score,[2],≤ 0
Nc1c(CC(=O)O)cccc1C(=O)c1ccccc1 [Amfenac Sodium Monohydrate],scaled lipid accumulation score,[6],≤ 0
same,scaled lipid accumulation score,[1],0.019
NC1(Cc2ccc(Cl)cc2)CCN(c2ncnc3[nH]ccc23)CC1 [listing 1 of 2 here],scaled lipid accumulation score,[1],1.09 (active)
NC1(C(=O)N[C@@H](CCO)c2ccc(Cl)cc2)CCN(c2ncnc3[nH]ccc23)CC1,scaled lipid accumulation score,[3],0.053
same,scaled lipid accumulation score,[4],0.049
same,scaled lipid accumulation score,[5],0.038
same,scaled lipid accumulation score,[6],≤ -0.009
same,scaled lipid accumulation score,[1],≤ 0 and 0.178
NC1(Cc2ccc(Cl)cc2)CCN(c2ncnc3[nH]ccc23)CC1 [listing 2 of 2 here],scaled lipid accumulation score,[6],0.47
O=C(c1cccs1)c1ccc(OCCCO)c(Cl)c1Cl [homo-Tienilic Alcohol],scaled lipid accumulation score,[2],0.02
"OCCNCCCOc1cccc(Cl)c1Cl [2,3-DCPE (hydrochloride)]",scaled lipid accumulation score,[2],0.049
"Cl.OCCNCCCOc1cccc(Cl)c1Cl [2,3-DCPE hydrochloride]",scaled lipid accumulation score,[1],1.14 (active)
O=Cc1cccc2[nH]ccc12 [4-formyl Indole],scaled lipid accumulation score,[2],≤ 0
CC(C)(C)Cn1c(N)nc2ccc(-c3[nH]c(C(C)(C)C)nc3-c3ccc(F)cc3)nc21 [Ralimetinib],scaled lipid accumulation score,[3],0.033
same,scaled lipid accumulation score,[4],0.086
same,scaled lipid accumulation score,[5],0.076
same,scaled lipid accumulation score,[1],0.481
CC(C)(C)Cn1c(N)nc2ccc(-c3[nH]c(C(C)(C)C)nc3-c3ccc(F)cc3)nc21,scaled lipid accumulation score,[6],0.034
same,scaled lipid accumulation score,[1],0.268
O=C(O)CCC/C=C\C[C@H]1[C@@H](O)CC(=O)[C@@H]1/C=C/[C@@H](O)COc1cccc(C(F)(F)F)c1 [11-keto Fluprostenol],scaled lipid accumulation score,[2],≤ 0
CN(C)C/C=C(/c1ccc(Br)cc1)c1cccnc1.Cl.Cl [Zimelidine dihydrochloride],scaled lipid accumulation score,[1],0.893 (active)
CN(C)C/C=C(/c1ccc(Br)cc1)c1cccnc1 [Zimelidine dihydrochloride monohydrate],scaled lipid accumulation score,,0.454
CCN(CC)C(=O)c1cccnc1,scaled lipid accumulation score,[1],0.073
CN(C)C/C=C(/c1ccc(Br)cc1)c1cccnc1 [Zimelidine dihydrochloride],scaled lipid accumulation score,library stock concentration: 5.1 mM,0.434
same,scaled lipid accumulation score,[1],0.178
CC(=O)OCOC(c1cc([N+](=O)[O-])ccc1Oc1ccc(Br)cc1)P(=O)(OCOC(C)=O)OCOC(C)=O (stereo not given),scaled lipid accumulation score,library stock concentration: 8.1 mM,0.887 (active)
CS(=O)(=O)Nc1ccc([N+](=O)[O-])cc1Oc1ccccc1 [Nimesulide],scaled lipid accumulation score,,0.061
same,scaled lipid accumulation score,[2],≤ 0
same,scaled lipid accumulation score,[6],≤ 0
same,scaled lipid accumulation score,library stock concentration: 16.2 mM,0.012
CC(=O)OCOC(c1ccc2ccccc2c1)P(=O)(OCOC(C)=O)OCOC(C)=O (stereo not given),scaled lipid accumulation score,library stock concentration: 11 mM,0.031
Cn1cc(C(F)(F)F)nc1-c1ccc(OCC(O)CNCCOc2ccc(O)c(C(N)=O)c2)cc1 (stereo not given),scaled lipid accumulation score,[1],0.731
COc1cc2ncnc(Sc3nnc(C)s3)c2cc1OC [listing 1 of 2 here],scaled lipid accumulation score,[1],0.919 (active)
COc1cc2ncnc(Nc3cc(Br)c(O)c(Br)c3)c2cc1OC,scaled lipid accumulation score,[3],≤ 0
same,scaled lipid accumulation score,[4],≤ 0
same,scaled lipid accumulation score,[5],≤ 0
same,scaled lipid accumulation score,[1],0.04
COc1cc2ncnc(Sc3nnc(C)s3)c2cc1OC [listing 2 of 2 here],scaled lipid accumulation score,[6],≤ -0.009
C=CC(=O)Nc1cc(NC(=O)c2ccc(C)c(NC(=O)c3ccno3)c2)cc(C(F)(F)F)c1,scaled lipid accumulation score,[3],≤ 0
same,scaled lipid accumulation score,[4],≤ 0
same,scaled lipid accumulation score,[5],≤ 0
same,scaled lipid accumulation score,[1],0.311
Nc1ncnc2nc(-c3ccc(N4CCOCC4)nc3)cc(-c3cccc(Br)c3)c12 [ABT 702 dihydrochloride],scaled lipid accumulation score,[1],0.275
Nc1ncnc2nc(-c3ccc(N4CCOCC4)nc3)cc(-c3cccc(Br)c3)c12 [listing 1 of 2 here],scaled lipid accumulation score,[3],≤ -0.001
same,scaled lipid accumulation score,[4],0.008
same,scaled lipid accumulation score,[5],≤ -0.001
Nc1ncnc2nc(-c3ccc(N4CCOCC4)nc3)cc(-c3cccc(Br)c3)c12 [listing 2 of 2 here],scaled lipid accumulation score,[1],0.982 (active)
Nc1ccc(-c2cccc3c(=O)cc(N4CCOCC4)oc23)cc1,scaled lipid accumulation score,[1],≤ -0.001
O=C(CCBr)N1CCN(C(=O)CCBr)CC1 [Pipobroman],scaled lipid accumulation score,[1],≤ -0.027
S=C=Nc1cccc(NC(=S)NCCCCNC(=S)Nc2cccc(N=C=S)c2)c1,scaled lipid accumulation score,[6],0.004
same,scaled lipid accumulation score,[1],0.023
CCNC(=O)c1noc(-c2cc(Cl)c(O)cc2O)c1-c1ccc(OC)cc1,scaled lipid accumulation score,[6],0.783
same,scaled lipid accumulation score,[1],0.741
CCNC(=O)c1noc(-c2cc(C(C)C)c(O)cc2O)c1-c1ccc(CN2CCOCC2)cc1 [listing 1 of 2 here],scaled lipid accumulation score,[6],0.91 (active)
CCNC(=O)c1noc(-c2cc(C(C)C)c(O)cc2O)c1-c1ccc(CN2CCOCC2)cc1 [listing 2 of 2 here],scaled lipid accumulation score,[3],0.702
same,scaled lipid accumulation score,[4],0.802
same,scaled lipid accumulation score,[5],0.808
same,scaled lipid accumulation score,[1],0.831 and 0.776
CN(C)CC(=O)Nc1ccc2[nH]c(=O)c3ccccc3c2c1,scaled lipid accumulation score,[6],≤ 0 and ≤ -0.009
same,scaled lipid accumulation score,[1],0.59 and 0.025
CN(C1CCc2c(c3ccccc3n2CC(=O)O)C1)S(=O)(=O)c1ccc(F)cc1 (stereo not given),scaled lipid accumulation score,[2],0.083
CN(C)[C@@H]1CCc2[nH]c3ccc(NC(=O)c4ccc(F)cc4)cc3c2C1.Cl,scaled lipid accumulation score,[1],1.37 (active)
CCCCCCCCCCCCCCCC(O)C(N)CO (racemic) [DL-Dihydrosphingosine],scaled lipid accumulation score,[2],≤ -0.021
NC(=O)c1cnc(N[C@@H]2CCCC[C@@H]2N)nc1Nc1cccc(-n2nccn2)c1,scaled lipid accumulation score,[3],≤ 0
same,scaled lipid accumulation score,[4],0.015
same,scaled lipid accumulation score,[5],0.218
same,scaled lipid accumulation score,[6],0.214
same,scaled lipid accumulation score,[1],0.215 and 0.449
Cc1cc(O)cc(C)c1Cl [Chloroxylenol],scaled lipid accumulation score,[1],≤ 0
C[C@H]1c2cccc(O)c2C(O)=C2C(=O)[C@]3(O)C(O)=C(C(N)=O)C(=O)[C@@H](N(C)C)[C@@H]3[C@@H](O)[C@@H]21 [Doxycycline Hyclate],scaled lipid accumulation score,[6],≤ 0
same,scaled lipid accumulation score,[1],≤ -0.001
CC(C)OC(=O)CCC/C=C\C[C@@H]1[C@@H](/C=C/[C@@H](O)CCc2ccccc2)[C@H](O)C[C@@H]1O [17-phenyl trinor Prostaglandin F2.alpha. isopropyl ester],scaled lipid accumulation score,[2],≤ 0
CC(C)Nc1ncccn1,scaled lipid accumulation score,[1],≤ 0
C(=C\c1ccccc1)/CN1CCN(C(c2ccccc2)c2ccccc2)CC1 [Cinnarazine],scaled lipid accumulation score,library stock concentration: 5.4 mM,0.328
same,scaled lipid accumulation score,[1],0.423
COc1ccc(-c2cc(C(F)F)nn2-c2ccc(S(N)(=O)=O)cc2)cc1F [Deracoxib],scaled lipid accumulation score,library stock concentration: 5 mM,≤ 0
CCCCC/C=C\C/C=C\C/C=C\CCCCC(=O)OC [.gamma.-Linolenic Acid methyl ester],scaled lipid accumulation score,[2],≤ 0
O=C(O)CCCCCC[C@@H]1[C@@H](CC[C@@H](O)CCc2cccc(C(F)(F)F)c2)[C@H](O)C[C@@H]1O,scaled lipid accumulation score,[2],≤ 0
"CCCCC(C)(C)[C@H](O)/C=C/[C@H]1[C@H](O)CC(=O)[C@@H]1CC(=O)CCCCC(=O)O [16,16-dimethyl-6-keto Prostaglandin E1]",scaled lipid accumulation score,[2],≤ 0
CC[C@]1(O)C[C@@H]2CN(CCc3c([nH]c4ccccc34)[C@@](C(=O)OC)(c3cc4c(cc3OC)N(C=O)[C@H]3[C@@](O)(C(=O)OC)[C@H](OC(C)=O)[C@]5(CC)C=CCN6CC[C@]43[C@@H]65)C2)C1.O=S(=O)(O)O,scaled lipid accumulation score,[1],1.47 (active)
CC[C@]1(O)C[C@H]2CN(CCc3c([nH]c4ccccc34)[C@@](C(=O)OC)(c3cc4c(cc3OC)N(C=O)[C@H]3[C@@](O)(C(=O)OC)[C@H](OC(C)=O)[C@]5(CC)C=CCN6CC[C@]43[C@@H]65)C2)C1 [Vincristine],scaled lipid accumulation score,[6],0.004
same,scaled lipid accumulation score,[1],0.512
CC[C@]1(O)C[C@H]2CN(CCc3c([nH]c4ccccc34)[C@@](C(=O)OC)(c3cc4c(cc3OC)N(C=O)[C@H]3[C@@](O)(C(=O)OC)[C@H](OC(C)=O)[C@]5(CC)C=CCN6CC[C@]43[C@@H]65)C2)C1.O=S(=O)(O)O [Vincristine sulfate],scaled lipid accumulation score,[1],1.36 (active)
CCC1(O)CC2CN(CCc3c([nH]c4ccccc34)[C@@](C(=O)OC)(c3cc4c(cc3OC)N(C=O)C3[C@]45CCN4CC=C[C@@](CC)([C@@H](OC(C)=O)[C@]3(O)C(=O)OC)[C@H]45)C2)C1.O=S(=O)(O)O (stereo not given in full) [Vincristine sulfate],scaled lipid accumulation score,[1],0.897 (active)
